Some test systems named below: NCI-H23 lung; NCI-H226 lung; NCI-H322M lung; HOP-62 NSCLC; NCI-H460 lung; HOP-92 NSCLC; NCI-H522 lung; A549/ATCC NSCLC; 786-0 renal; COLO 205 colon.
Common to all, as to assay: NCI-60 one-dose screen, 48 h (100 = growth as untreated, 0 = no growth, -100 = all killed)
What all share (details): 10 µM unless noted

The panel holds about 83,000 compounds, 20% with a hit somewhere; the sample as a whole holds those more often.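 Assay: single dose, 48 h. Readout: percent growth (0 = no net growth; negative = cell death). Active: <10.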 Values without a mark were called inactive. Active and inactive are the calls of the source.

In the case of `CCCCNC(=O)Oc1ccc(/C(=C(\C)c2ccccc2)c2ccc(OCCN3CCCCC3)cc2)cc1`, the growth was 67.9% in the experiment on NCI-H23 lung; 86.8% in the experiment on NCI-H226 lung; 75.3% in the experiment on NCI-H322M lung; 77.9% with HOP-62 NSCLC; 40.5% with NCI-H460 lung; 68.1% with HOP-92 NSCLC. The growth in the experiment on NCI-H522 lung was 73.1%; in the experiment with A549/ATCC NSCLC, 57.8%; in the experiment on 786-0 renal it was 27.1%; in the experiment on COLO 205 colon, 14.3%.

Take `N#C/C(=C\c1cccc(C#N)c1)c1ccccc1`: the growth in the experiment on NCI-H23 lung is 101%; with NCI-H226 lung, 105%; in the experiment with NCI-H322M lung it was 104%; with HOP-62 NSCLC, 92.9%; in the experiment with NCI-H460 lung, 104%; in the experiment on HOP-92 NSCLC, 120%. In addition, the growth in the experiment with NCI-H522 lung was 95.6%; in the experiment on A549/ATCC NSCLC, 88.8%; with 786-0 renal it was 105%; with COLO 205 colon, 104%.

`O=C(Nc1cccc(C2=NCCN2)c1)c1ccc(-c2ccc(C(=O)Nc3cccc(C4=NCCN4)c3)cc2)cc1`: the growth was 73% with NCI-H23 lung; 84% in the experiment on NCI-H226 lung; 93.8% in the experiment on NCI-H322M lung; 113% in the experiment with HOP-62 NSCLC; 37.8% with NCI-H460 lung; 90.9% in the experiment with HOP-92 NSCLC. In addition, the growth in the experiment with NCI-H522 lung is 60.5%; in the experiment with A549/ATCC NSCLC, 74.9%; in the experiment on 786-0 renal, 86.2%; with COLO 205 colon, 43.9%.

Turning to `Cc1ccc(NS(=O)(=O)c2ccc(-c3cnc(C4CC4)o3)cc2)cc1C(F)(F)F`, the growth in the experiment with NCI-H23 lung is 72.8%; with NCI-H226 lung, 77.9%; with NCI-H322M lung it was 88.7%; in the experiment on HOP-62 NSCLC, 60.7%; in the experiment with NCI-H460 lung it was 55.8%; in the experiment with HOP-92 NSCLC, 83.3%. The growth was 39.9% with NCI-H522 lung, 55.2% in the experiment on A549/ATCC NSCLC, 85.5% with 786-0 renal and 67.5% with COLO 205 colon.

For `O=C1/C=C/[C@@H](O)[C@@H]2C[C@@H](O)C[C@H]2/C=C/CCC[C@H](CCc2cccc3ccccc23)O1`, the growth with NCI-H23 lung is -36% (active); with NCI-H226 lung, -62% (active); in the experiment on NCI-H322M lung, 25.2%; with HOP-62 NSCLC, 21.8%; in the experiment with NCI-H460 lung, 12.2%; in the experiment with HOP-92 NSCLC it was 46.5%. Further, the growth is -25.8% (active) in the experiment with NCI-H522 lung, 19.3% in the experiment on A549/ATCC NSCLC, -44.7% (active) in the experiment with 786-0 renal and -91.9% (active) with COLO 205 colon.

For the molecule `CN(CCN(C)c1ccc(C(=N)N)cc1)c1ccc(C(=N)N)cc1`, the growth with NCI-H23 lung is 86.3%; with NCI-H226 lung, 84%; in the experiment with NCI-H322M lung, 93.1%; with HOP-62 NSCLC it was 102%; with NCI-H460 lung it was 92%; in the experiment with HOP-92 NSCLC, 35%. Further, the growth in the experiment with NCI-H522 lung is 92.4%; in the experiment on A549/ATCC NSCLC it was 103%; in the experiment with 786-0 renal it was 107%; with COLO 205 colon it was 134%.

Regarding `CCC(=O)Oc1ccc(/C(=C(\C)c2ccccc2)c2ccc(OCCN3CCCCC3)cc2)cc1`, the growth in the experiment with NCI-H23 lung was 75.1%; in the experiment with NCI-H226 lung, 82.9%; with NCI-H322M lung, 82%; with HOP-62 NSCLC, 76%; in the experiment on NCI-H460 lung, 72%; in the experiment with HOP-92 NSCLC, 86.5%. Also, the growth with NCI-H522 lung was 74.4%; in the experiment with A549/ATCC NSCLC, 71.1%; in the experiment with 786-0 renal, 67.3%; in the experiment with COLO 205 colon it was 32.7%.

For `COc1cc2c(c(OC)c1OC)-c1ccc(NNC(=S)N(Cc3cccc(C[N+](Cc4cccc(CNC56CC7CC(CC(C7)C5)C6)c4)(Cc4cccc(CNC56CC7CC(CC(C7)C5)C6)c4)Cc4cccc(CN(C(=S)NNc5ccc6c(cc5=O)[C@@H](NC(C)=O)CCc5cc(OC)c(OC)c(OC)c5-6)C56CC7CC(CC(C7)C5)C6)c4)c3)C34CC5CC(CC(C5)C3)C4)c(=O)cc1[C@@H](NC(C)=O)CC2` (stereo not given in full), the growth is 20.7% in the experiment on NCI-H23 lung; -8.38% (active) in the experiment with NCI-H226 lung; 49.6% with NCI-H322M lung; 48.6% with HOP-62 NSCLC; 2.48% (active) with NCI-H460 lung; -5.87% (active) in the experiment on HOP-92 NSCLC. In addition, the growth is -22.8% (active) in the experiment on NCI-H522 lung, 20.9% in the experiment on A549/ATCC NSCLC, 11% with 786-0 renal and -56.9% (active) in the experiment with COLO 205 colon.

For `Cc1c(C(=O)NCCC(=O)NO)sc2ncnc(Nc3ccc(F)c(Cl)c3)c12`, the growth in the experiment on NCI-H23 lung is 101%; with NCI-H226 lung, 104%; with NCI-H322M lung it was 108%; in the experiment on HOP-62 NSCLC, 105%; with NCI-H460 lung it was 100%; in the experiment with HOP-92 NSCLC it was 118%. Moreover, the growth in the experiment with NCI-H522 lung is 95.6%; with A549/ATCC NSCLC, 104%; in the experiment with 786-0 renal, 105%; in the experiment with COLO 205 colon, 117%.

For `CC(=O)N1c2ccccc2NC2=C(C(=O)NC2(C)C)C1c1ccco1` (stereo not given), the growth is 91.2% with NCI-H23 lung; 96.8% with NCI-H226 lung; 94.9% in the experiment on NCI-H322M lung; 112% with HOP-62 NSCLC; 98.4% in the experiment with NCI-H460 lung; 67.2% in the experiment with HOP-92 NSCLC. Also, the growth in the experiment with NCI-H522 lung was 75.7%; in the experiment with A549/ATCC NSCLC it was 96.5%; with 786-0 renal it was 93.9%; with COLO 205 colon it was 77.7%.

On to `COc1cc(-c2n/c(=C\c3c(O)[nH]c4ccc(Cl)cc34)cc3c2=Nc2ccccc2-3)ccc1F`, for which the growth with NCI-H23 lung is 17.2%; in the experiment with NCI-H226 lung it was 60.5%; in the experiment with NCI-H322M lung, 66.5%; in the experiment with HOP-62 NSCLC it was 3.23% (active); in the experiment with NCI-H460 lung, 0.147% (active); in the experiment with HOP-92 NSCLC, -26.3% (active). In addition, the growth is 3.18% (active) with NCI-H522 lung, -52.2% (active) with A549/ATCC NSCLC, -56.8% (active) in the experiment on 786-0 renal and 7.9% (active) with COLO 205 colon.
